± gives the standard deviation.
Assays:
Settings in all cases: modulator concentration 10 µM
[1] = test system: RAW-Dual (murine macrophage reporter line); assay: NF-kB reporter (SEAP) activity fold change vs agonist alone; higher = enhanced NF-kB activity
Procedure, shortened: (§1)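 RAW-Dual murine macrophage reporter cells were plated at 50 000 per well in 384-well plates, pin-transferred compound to 10 μM final, and pre-incubated for 1 hour at 37 °C before a PRR agonist was added and the cells incubated overnight. NF-κB activity was read from supernatant SEAP with QUANTI-Blue at 620 nm absorbance, and IRF activity from Lucia luciferase with QUANTI-Luc by luminescence. Each signal was expressed as fold change by dividing by the mean agonist-only control on the same plate. Two replicate plates were averaged, with errors obtained by propagation.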

[2] = test system: RAW-Dual (murine macrophage reporter line); assay: IRF reporter (Lucia luciferase) activity fold change vs agonist alone; higher = enhanced IRF activity
Procedure, shortened: as §1

[3] = test system: RAW-Dual (murine macrophage reporter line); assay: viability score (confluency relative to resting cells, overnight) (fraction); higher = more viable, active = viable (0.7 or more)
Procedure, shortened: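 RAW-Dual macrophages in 384-well plates were treated overnight with compound at 10 μM final. IncuCyte imaging recorded confluency, and IncuCyte software built two confluency masks across every imaged well. The viability score expresses confluency relative to resting cells and was judged against a cutoff, which a compound met only if both masks exceeded 70% of resting cells.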

[4] = agonist: CpG ODN 1826 0.5 ug/mL

Row | Compound | NF-kB reporter [1, 4] | NF-kB reporter ([1]; agonist: LPS 0.1 ug/mL) | NF-kB reporter ([1]; agonist: MPLA […]) | IRF reporter ([2]; agonist: 3'3'-cGAMP 10 ug/mL) | IRF reporter ([2]; agonist: LPS 0.1 ug/mL) | IRF reporter ([2]; agonist: MPLA […]) | viability score [3]
1 | COC(=O)c1ccc(C=NN=C2C(=O)Nc3ccccc32)cc1 | 0.968 ± 0.069 | 1.05 ± 0.09 | 0.995 ± 0.028 | 0.527 ± 0.028 | 1.09 ± 0.053 | 1.13 ± 0.11 | 0.998 (active)
2 | O=c1n(CCCN2CCN(c3cccc(Cl)c3)CC2)nc2ccccn12 [Prestw-292] | 0.813 ± 0.062 | 0.912 ± 0.067 | 0.899 ± 0.089 | 0.932 ± 0.041 | 1.19 ± 0.14 | 1.19 ± 0.24 | 1.06 (active)
3 | O=C(O)CSc1nnc(Br)n1-c1ccc(C2CC2)c2ccccc12 | 1.08 ± 0.15 | 0.924 ± 0.32 | 0.899 ± 0.05 | 0.624 ± 0.15 | 1.35 ± 0.31 | 1.28 ± 0.1 | 1 (active)
4 | CC(C)(C)C(=O)C(Oc1ccc(Cl)cc1)n1ccnc1 (configuration not stated) | 1.3 ± 0.33 | 0.983 ± 0.33 | 1.08 ± 0.13 | 1.07 ± 0.044 | 1.31 ± 0.36 | 1.34 ± 0.1 | 0.892 (active)
5 | COc1ccc(-n2ncc3c(Nc4cc(OC)c(OC)c(OC)c4)ncnc32)cc1 | 1.13 ± 0.05 | 0.938 ± 0.078 | 1.09 ± 0.085 | 0.821 ± 0.044 | 1.04 ± 0.26 | 1.28 ± 0.45 | 0.887 (active)
6 | CC1=C(C(=O)N2CCOCC2)C(c2cccs2)NC(=O)N1 (configuration not stated) | 1.12 ± 0.18 | 0.973 ± 0.1 | 0.965 ± 0.076 | 0.933 ± 0.047 | 1.07 ± 0.11 | 1.17 ± 0.14 | 0.986 (active)
7 | CCOc1ccc2c(c1)C(c1ccccc1C(F)(F)F)CC(=O)N2 (configuration not stated) | 1.02 ± 0.17 | 1.05 ± 0.091 | 1.03 ± 0.1 | 1.09 ± 0.046 | 1.43 ± 0.33 | 1.57 ± 0.23 | 0.995 (active)
8 | O=C(Nc1ccc([N+](=O)[O-])cc1)c1cc(Cl)ccc1O | 1.14 ± 0.18 | 1.02 ± 0.088 | 0.841 ± 0.081 | 0.905 ± 0.033 | 1.17 ± 0.11 | 1.28 ± 0.17 | 0.991 (active)
9 | Cn1ccnc1Sc1nc(Nc2cccc(Cl)c2)nc(N2CCOCC2)n1 | 0.519 ± 0.045 | 1.03 ± 0.12 | 1.21 ± 0.13 | 0.474 ± 0.019 | 1.24 ± 0.14 | 1.09 ± 0.23 | 1.01 (active)
10 | O=C1C(O)=C(c2ccc([N+](=O)[O-])cc2)C(=O)c2ccccc21 | 0.967 ± 0.065 | 1.02 ± 0.1 | 0.905 ± 0.079 | 0.969 ± 0.038 | 1.53 ± 0.13 | 1.28 ± 0.23 | 1 (active)
11 | COc1cc(C=C2NC(=O)NC2=O)cc(I)c1OCc1ccccc1 | 0.986 ± 0.082 | 1.09 ± 0.066 | 0.93 ± 0.098 | 1.05 ± 0.025 | 1.37 ± 0.15 | 1.12 ± 0.23 | 1.01 (active)
12 | CCN1CCCC1CNC(=O)c1cc(S(=O)(=O)CC)c(N)cc1OC (configuration not stated) | 1.69 ± 0.23 | 1.28 ± 0.32 | 1.23 ± 0.089 | 0.819 ± 0.032 | 0.957 ± 0.29 | 0.808 ± 0.12 | 0.994 (active)
13 | O=C(NC(=S)Nc1ccccc1C(F)(F)F)c1cccc(I)c1 | 0.927 ± 0.088 | 0.989 ± 0.076 | 0.9 ± 0.066 | 0.989 ± 0.025 | 1.24 ± 0.13 | 1.09 ± 0.14 | 1.01 (active)
14 | O=C(NN=Cc1sc2ccccc2c1Cl)c1ccncc1 | 0.918 ± 0.08 | 1.02 ± 0.091 | 0.931 ± 0.058 | 0.808 ± 0.028 | 1.5 ± 0.14 | 1.14 ± 0.11 | 1.01 (active)
15 | COc1c(C)cnc(Cn2cccc(-c3nc(C)no3)c2=O)c1C | 0.826 ± 0.2 | 0.937 ± 0.092 | 0.967 ± 0.061 | 0.95 ± 0.033 | 0.995 ± 0.18 | 1.1 ± 0.22 | 0.997 (active)
16 | N#Cc1c(N=Cc2ccc(Br)cc2)sc2c1CCCC2 | 0.782 ± 0.075 | 1 ± 0.067 | 0.964 ± 0.033 | 0.896 ± 0.14 | 0.96 ± 0.041 | 1 ± 0.077 | 1 (active)
17 | CCc1sc2sncc2c1Br | 0.199 ± 0.022 | 0.817 ± 0.06 | 1.17 ± 0.11 | 0.315 ± 0.014 | 0.713 ± 0.14 | 0.549 ± 0.076 | 0.895 (active)
18 | CC(C)(Oc1ccc(Cl)cc1)C(=O)Nc1cnoc1 | 1.05 ± 0.097 | 1.09 ± 0.082 | 1.08 ± 0.098 | 0.982 ± 0.037 | 1.03 ± 0.063 | 1.04 ± 0.17 | 0.979 (active)
19 | CC#C[C@]1(O)CC[C@H]2[C@@H]3CCC4=CC(=O)CCC4=C3[C@@H](c3ccc(N(C)C)cc3)C[C@@]21C | 0.955 ± 0.093 | 0.722 ± 0.15 | 1.39 ± 0.15 | 0.863 ± 0.048 | 0.868 ± 0.033 | 1.05 ± 0.31 | 1 (active)
20 | COc1ccc(CCNC2CC(=O)N(C)C2=O)cc1OC (configuration not stated) | 1.08 ± 0.061 | 1.03 ± 0.11 | 0.994 ± 0.046 | 0.944 ± 0.07 | 0.998 ± 0.091 | 0.895 ± 0.15 | 0.997 (active)
21 | Ic1ccc2c3ccc(I)cc3c3[nH]c(-c4ccccc4)nc3c2c1 | 1.03 ± 0.094 | 1.07 ± 0.14 | 1.11 ± 0.042 | 0.814 ± 0.054 | 1.05 ± 0.1 | 1.31 ± 0.19 | 0.995 (active)
22 | CS(=O)(=O)NCc1cccc(Oc2ccc(F)cc2)c1 | 1.03 ± 0.066 | 0.955 ± 0.079 | 0.997 ± 0.029 | 1.1 ± 0.046 | 0.992 ± 0.061 | 1.03 ± 0.1 | 0.997 (active)
23 | COc1ccc(C(=O)Nc2sc3c(c2C(N)=O)CCC(C)C3)c(OC)c1 (configuration not stated) | 1.09 ± 0.11 | 1.08 ± 0.067 | 0.947 ± 0.058 | 0.907 ± 0.068 | 1.5 ± 0.2 | 1.22 ± 0.11 | 1.01 (active)
24 | O=C(NCC1CCN(C(=O)c2ccncc2)CC1)c1ccc(Oc2ccccc2)cc1 | 0.988 ± 0.058 | 0.954 ± 0.096 | 0.893 ± 0.026 | 0.873 ± 0.066 | 0.882 ± 0.057 | 0.932 ± 0.12 | 0.997 (active)
25 | O=C(Nc1ccc([N+](=O)[O-])cc1Cl)c1ccc([N+](=O)[O-])cc1 | 0.961 ± 0.083 | 1.07 ± 0.069 | 0.937 ± 0.06 | 0.937 ± 0.032 | 1.48 ± 0.11 | 1.23 ± 0.3 | 1.01 (active)
26 | CCCCc1c(CCC)c(=N)c2ccccc2n1C.I | 0.992 ± 0.098 | 1.18 ± 0.091 | 1.56 ± 0.15 | 1.09 ± 0.048 | 1.67 ± 0.22 | 2.14 ± 0.32 | 1.01 (active)

From the supplement of paper PMC10646978
